# Measured values taken from PubChem BioAssay AID2685 (National Center for Advancing Translational Sciences (NCATS), 2010).
# Screen size: about 320,000 compounds; about 2,100 (0.66%) were called active. Not shown: some 53% with an inconclusive outcome. Calls follow the shape of the dose curve; as a rule, active = well fitted inhibition curve with a large enough effect in the signal ratio, with a control signal flat (not every such curve was filed as active); inconclusive = small, poorly fitted or top-dose-only effect, or effect the other way, or a change in a side signal; inactive = flat fitted curve, though single readings scatter; the % refers to the signal ratio. Only a selection was taken, and actives are over-represented in it overall.
# Assay: qHTS Assay for Lipid Storage Modulators in Drosophila S3 Cells;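 as to cell number change: cells counted by Cell Tracker Red CMTPX staining in the red channel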; as to lipid storage change, negative = inhibition: % is scaled to controls: 0 for no effect and ±100 for the full control effect
# Settings: BODIPY lipid droplet fluorescence, 18-24 h, cells fed with added oleic acid; cell number change: measured here: cell count max response; series mostly up to 46.1 µM; lipid storage change, negative = inhibition: at the top concentration
# In short: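 Drosophila S3 cells got compounds at several concentrations plus oleic acid (400 uM solution). Laser-scanning cytometry with 488 nm excitation read lipid droplets at 500-530 nm and cells at 575-640 nm. Percent activity was relative to 20 uM Triacsin C.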
# Potency is read from the fitted curve at half-maximal effect.
SMILES,"lipid storage change, negative = inhibition",cell number change [%],Potency,outcome
O=C(c1ccc2c(=O)n(Cc3ccc4c(c3)OCO4)c(=S)[nH]c2c1)N1CCC2(CC1)OCCO2,-17.8% (inactive),-17,,
CC(=NC1CCN(Cc2ccccc2)CC1)c1c(O)n(C)c(=O)n(C)c1=O,,4.54,29.1 µM (active),
CNC(=S)N1CCN(CCN=Cc2c(O)n(-c3ccc(C)cc3)c(=S)[nH]c2=O)CC1,-14.2% (inactive),1,,
O[C@@H]1CCCC[C@H]1N1CCC(c2ccccc2)CC1,,,-4.74%,
CC12CN3CCN(CC(C3)/C1=N/NC(N)=O)C2,-11.3% (inactive),0.944,,
O=C1NC(=S)NC(=O)C1=Cc1cccn1-c1ccc(O)cc1,-23.9% (inactive),-0.957,,
CSc1ncc(/C=C2/C(=O)NC(=O)N(c3ccc(C)cc3)C2=O)cn1,7.12% (inactive),8.62,,
Cc1cc(OCC(=O)NCc2ccncc2)c2c3c(c(=O)oc2c1)CCC3,,-10.8,,inactive
C/C(=N\NC(=S)Nc1ccccc1)c1c(O)n(C)c(=O)n(C)c1=O,15.8% (inactive),,,
CCC12CN3CCN(CC(C3)/C1=N\O)C2,-24.4% (inactive),-11.3,,
CCCCOC(=O)C1=C(N)OC2=C(C(=O)CC(C)(C)C2)[C@]12C(=O)N(C)c1ccccc12,,-14.5,,inactive
CCCCOC(=O)C1=C(N)OC2=C(C(=O)CCC2)[C@]12C(=O)N(C)c1ccccc12,,-3.29,5.17 µM (active),
C=CCn1c(O)c(C(C)=NCc2ccc3c(c2)OCO3)c(=O)[nH]c1=O,-8.54% (inactive),5.5,,
O=C(CCN1C(=O)COc2ccccc21)N1CCC2(CC1)OCCO2,2.07% (inactive),1.47,,
C=CCn1c(O)c(C(CC)=NCCN2CCN(C(=S)NC)CC2)c(=O)[nH]c1=O,-10.6% (inactive),-0.0083,,
CC(=O)N1N=C2C3CCN(CC3)C2C1c1ccccc1 (centres undefined),-8.99% (inactive),1.69,,
CCN1C[C@]2(C)CC[C@H](O)[C@]34C1[C@H](C[C@H]23)[C@@]1(O)C[C@H](OC)[C@H]2C[C@@H]4[C@@H]1C2O (some centres undefined),-5.48% (inactive),-19.2,,
Cc1cc(OC(C)C(=O)NCC(O)c2ccccc2)c2c3c(c(=O)oc2c1)CCC3 (centres undefined),,,,inactive
Cc1cc(OCC(=O)NCC(O)c2ccccc2)c2c3c(c(=O)oc2c1)CCC3 (centres undefined),,-16.3,20.6 µM (active),
C=CCn1c(O)c(C(C)=NC2CCN(Cc3ccccc3)CC2)c(=O)[nH]c1=O,0.565% (inactive),4.94,,
C[n+]1c(-c2ccccc2)cc(-c2ccc(O)cc2)cc1-c1ccccc1,24.3% (inactive),-18,,
O=c1[nH]c(=S)n(C2CC2)c(O)c1C=NCc1cccnc1,-23.1% (inactive),11.1,,
ON1C2CCCCC2N(O)C1c1ccccc1 (centres undefined),,,,inactive
N#Cc1ccc(Cn2cc(C=O)c3ccccc32)cc1,11.2% (inactive),15.7,,

SMILES,"lipid storage change, negative = inhibition",cell number change [%],Potency,outcome
ClC(Cl)(Cl)c1ccccc1,,2.26,0.58 µM (active),
Cc1ccc(/C=C2/C(=O)NC(=O)N(CCc3ccc(F)cc3)C2=O)o1,-1.73% (inactive),-2.41,,
COc1ccc(C(=O)N2CCCC2=O)cc1,-10.4% (inactive),11.9,,
CCCCn1c(=O)c(C(=O)NCCc2ccccc2)c(O)c2ccccc21,,-5.77,,inactive
CC(=O)c1cc(C(C)=O)c(C)[n+](C)c1C,3.6% (inactive),12.6,,
O=c1c2ccccc2ncn1-c1ccc([N+](=O)[O-])c(C(F)(F)F)c1,12.7% (inactive),7.19,,
Cc1cc(O)c2c(c1)C(=O)C13C(=C2O)C(=O)[C@H]2[C@@H](O)[C@@H]1[C@H]1[C@H](O)[C@@H]3C(=O)C3=C(O)c4c(O)cc(C)cc4C(=O)C312 (some centres undefined),,19.8,9.2 µM (active),
CC(c1ccccc1)(c1ccccc1)c1ccncc1,-0.155% (inactive),6.39,,
FC(F)(F)c1ccccc1N1CC1c1ccncc1 (centres undefined),10.2% (inactive),-4.55,,
COC1CCCCC1NCCc1ccccc1 (centres undefined),-2.57% (inactive),-9.24,,
O=c1[nH]c(=O)n(-c2ccc(Br)cc2)c(O)c1C=NC(CO)(CO)CO,-18.1% (inactive),-6.55,,
CCOC(=O)C1=C(N)OC2=C(C(=O)CCC2)[C@]12C(=O)N(CC(N)=O)c1ccccc12,-8.73% (inactive),1.37,,
Cc1ccc(N)c(C(=O)c2ccccc2)c1,-10% (inactive),-2.37,,
COc1ccc(C(=O)C(C)(C)NO)cc1,,-1.48,3.26 µM (active),
O=C1NC(=O)N(c2ccc3c(c2)OCO3)C(=O)/C1=C\c1ccsc1,-2.55% (inactive),-1.9,,
C=CCn1c(C)c(C=C2C(=O)NC(=O)NC2=O)c2ccccc21,9.58% (inactive),5.7,,
CN1C(=O)/C(=C\c2ccc(N3CCCCCC3)cc2)C(=O)NC1=S,-13.9% (inactive),9.11,,
O=C1NC(=O)C(=Cc2ccsc2)C(=O)N1,-2.16% (inactive),11.6,,
Cn1c(O)c(C=NC2CCN(Cc3ccccc3)CC2)c(=O)n(C)c1=O,10.7% (inactive),0.664,,
CN1C(=O)/C(=C/c2cccn2-c2ccc3ccccc3c2)C(=O)NC1=S,,-19,3.26 µM (active),
COc1ccc(C(=O)C23CN4CN(CN(C4)C2)C3)cc1,0.471% (inactive),4.85,,
CC(C)C12CN3CCN(CC(C3)/C1=N\O)C2,,-1.85,6.51 µM (active),
Cc1ccccc1-[n+]1c(-c2ccccc2)cc(-c2ccccc2)cc1-c1ccccc1,,,23.1 µM (active),
